The values that follow come from PubChem BioAssay (Tox21).

Results filed as inconclusive are left out. Where a call stands in place of a potency, no number is given. The source made the active and inactive calls. Calls follow the shape of the dose curve; as a rule, active = well fitted activation curve with a large enough effect in the repeat runs; inconclusive = weak or mixed curves; inactive = flat fitted curve, though single readings scatter.
Potency is read from the fitted curve at half-maximal effect.

The assay can be described thus: A CellTox Green Cytotoxicity Assay to monitor cytotoxicity in HepG2 cells - 32 hour (AID 1224883). Also: nearly all actives have a fitted effect of over 50% in size. The following applies: CellTox Green fluorescence; series mostly up to 76.8 µM. From the text:
National Center for Advancing Translational Sciences [NCATS]
NIH Chemical Genomics Center [NCGC]
U.S. Environmental Protection Agency [EPA]
National Institutes of Environmental Health Sciences [NIEHS]
National Toxicology Program [NTP]
Cell-based models are critical for drug discovery. Determining the natural cytotoxic effects resulting from test compounds is an essential research activity. A CellTox Green Cytotoxicity Assay to monitor cytotoxicity in real time of continues cell culture during 40 hours of the compound treatment was used to screen Tox21 10K library compounds in HepG2 cells. CellTox Green Cytotoxicity Assay is a nonlytic, homogeneous, biofluorescent method to measure cytotoxicity in cell culture after experimental manipulation. The assay system uses a proprietary asymmetric cyanine dye that is excluded from viable cells but preferentially stains the dead cell's DNA. […] Viable cells produce no appreciable increases in fluorescence. Therefore, the fluorescence signal produced by the binding interaction with dead cell DNA is proportional to cytotoxicity.
The mixture of HepG2 cell suspension and reagents were dispensed at 600cells/6 ul/well in 1536-well tissue culture treated black solid bottom plates using a Multidrop dispenser. After the assay plates were incubated at a 37 C/5% CO2 incubator for 5 hours, 23 nL of compounds dissolved in DMSO, positive and negative controls was transferred to the assay plate by a pintool work station. The plates were incubated at 37 C for 40 hours. The fluorescence intensity were measured at 0h, 8h, 16h, 24h, 32h and 40h time points using ViewLux plate reader during compound treatment.
`CC1(C)[C@@H](OC(=O)CCC(=O)O)CC[C@]2(C)[C@H]3C(=O)C=C4[C@@H]5C[C@@](C)(C(=O)O)CC[C@]5(C)CC[C@@]4(C)[C@]3(C)CC[C@@H]12`: the Potency result was “inactive”.

Turning to `C/C=C/C=C/C=O`, the Potency entry is “inactive”.

With `O=C1C(=O)c2ccccc2C(O)=C1C1CCC(c2ccc(Cl)cc2)CC1` (stereo not given), the Potency entry is “inactive”.

For the compound `CCCCOc1ccc(OCCCN2CCOCC2)cc1`, the Potency entry was “inactive”.

On to `CC(C)(O)c1ccc(CNC(=O)c2cccnc2Oc2ccc3nonc3c2)cc1`, for which the Potency entry was “inactive”.

Regarding `COc1cc(Nc2c(C#N)cnc3cc(OCCCN4CCN(C)CC4)c(OC)cc23)c(Cl)cc1Cl`, the Potency was 9.52 µM (active).

Regarding `C=CCc1ccccc1OCC(O)CNC(C)C` (stereo not given), the Potency result was “inactive”.

On to `CCOC(C)=O`, for which the Potency entry is “inactive”.

On to `O=C(O)C[C@H](NC(=O)OCc1ccccc1)C(=O)O`, for which the Potency result was “inactive”.

Turning to `CCCCCCCC/C=C\CCCCCCCCCCCC(=O)O`, the Potency result is “inactive”.

In the case of `CC1(C)S[C@@H]2[C@H](NC(=O)C(c3ccccc3)S(=O)(=O)O)C(=O)N2[C@H]1C(=O)O` (stereo not given in full), the Potency entry was “inactive”.

With `Brc1cc2ccccc2c2ccccc12`, the Potency result was “inactive”.

Take `CCCCCCCCOc1ccc(C(=O)O)cc1`: the Potency entry was “inactive”.

Turning to `C/C=C(/C(=C/C)c1ccc(O)cc1)c1ccc(O)cc1`, the Potency was 16.9 µM (active).

Consider `C1C[C@@H]2[C@H]3CC[C@H](C3)[C@@H]2C1`, for which the Potency entry is “inactive”.

With `O=C(CCc1ccc(O)cc1)c1c(O)cc(O)cc1O`, the Potency entry was “inactive”.

In the case of `O=c1[nH]ncc2ccccc12`, the Potency result was “inactive”.

`Nc1cccc2c1CN(C1CCC(=O)NC1=O)C2=O` (stereo not given): the Potency entry is “inactive”.

`CN1CC(=O)N2[C@H](c3ccc4c(c3)OCO4)c3[nH]c4ccccc4c3C[C@@H]2C1=O`: the Potency entry is “inactive”.

For the compound `c1ccc2c(c1)CCc1ccccc1N2`, the Potency entry is “inactive”.

For `Oc1cccc(Nc2ccccc2)c1`, the Potency result is “inactive”.

On to `O=C(O)CCC(=O)C(=O)O`, for which the Potency entry is “inactive”.

In the case of `O=C(OCC(O)CO)c1ccccc1Nc1ccnc2cc(Cl)ccc12` (stereo not given), the Potency was 9.52 µM (active).

As for `C[C@@H](O)[C@H]1C(=O)N2C(C(=O)O)=C([C@H]3CCCO3)S[C@H]12`, the Potency entry was “inactive”.

As for `O=C=Nc1ccc(Cl)c(Cl)c1`, the Potency entry is “inactive”.

Regarding `COC(=O)[C@H]1[C@H]2C[C@@H]3c4[nH]c5cc(OC)ccc5c4CCN3C[C@H]2C[C@@H](OC(=O)/C=C/c2ccc(O)c(OC)c2)[C@@H]1OC`, the Potency was 23.9 µM (active).

On to `O=Cc1c2ccccc2c(Cl)c2ccccc12`, for which the Potency result was “inactive”.

Regarding `C[C@@]12CCC[C@H]1[C@@H]1CC[C@H]3C[C@@H](O)CC[C@]3(C)[C@H]1CC2`, the Potency entry was “inactive”.

Regarding `COc1ccc(OC(=O)N(CC(=O)O)Cc2ccc(OCCc3nc(-c4ccccc4)oc3C)cc2)cc1`, the Potency result is “inactive”.

In the case of `CCCCCCNC(=O)n1cc(F)c(=O)[nH]c1=O`, the Potency entry is “inactive”.

Regarding `CCCCN(CCN(CCCC)C(=O)N1CCOCC1)C(=O)N1CCOCC1`, the Potency result was “inactive”.

For the compound `CC(C)(C)CC(=O)OCC(=O)[C@@]1(O)CC[C@H]2[C@@H]3CCC4=CC(=O)C=C[C@]4(C)[C@H]3[C@@H](O)C[C@@]21C`, the Potency result was “inactive”.

`CCC(C)COC(=O)CC(C)C` (stereo not given): the Potency was 54.9 µM (active).

As to `CC/C=C1/OC(=O)c2ccccc21`, the Potency entry was “inactive”.

As for `C=C1C[C@@]23CC[C@H]4[C@@](C)(CCC[C@@]4(C)C(=O)O[C@@H]4O[C@H](CO)[C@@H](O)[C@H](O)[C@H]4O)[C@@H]2CC[C@]1(O[C@@H]1O[C@H](CO)[C@@H](O)[C@H](O[C@@H]2O[C@H](CO)[C@@H](O)[C@H](O)[C@H]2O)[C@H]1O[C@@H]1O[C@H](CO)[C@@H](O)[C@H](O)[C@H]1O)C3`, the Potency result is “inactive”.

Take `CC(C)COCC(CN(Cc1ccccc1)c1ccccc1)N1CCCC1` (stereo not given): the Potency was 21.3 µM (active).

For the compound `C=C1CCC2CC1C2(C)C` (stereo not given), the Potency result was “inactive”.

In the case of `CCOC(=O)[C@H](CCc1ccccc1)N[C@@H](C)C(=O)N(CC(=O)O)C1Cc2ccccc2C1`, the Potency result is “inactive”.

Regarding `CC(=O)Oc1ccc([N+](=O)[O-])cc1CCl`, the Potency entry was “inactive”.

As to `CCC=CC#N`, the Potency entry was “inactive”.
